Compound activity: PubChem, Broad Institute
PDI inh: inhibitors of human PDI, primary screen, biochemical, turbidity, single point, plate reader. Protein disulfide-isomerase (Homo sapiens), P07237. PDI insulin aggregation turbidity, A650, 90 min. inhibition, % at 10 µM. hit rate 0.052% among 350,000;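 active = mean inhibition across replicates of 30% or more, whatever share of single replicates reach that level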
Target sequence (P07237 whole entry, looked up): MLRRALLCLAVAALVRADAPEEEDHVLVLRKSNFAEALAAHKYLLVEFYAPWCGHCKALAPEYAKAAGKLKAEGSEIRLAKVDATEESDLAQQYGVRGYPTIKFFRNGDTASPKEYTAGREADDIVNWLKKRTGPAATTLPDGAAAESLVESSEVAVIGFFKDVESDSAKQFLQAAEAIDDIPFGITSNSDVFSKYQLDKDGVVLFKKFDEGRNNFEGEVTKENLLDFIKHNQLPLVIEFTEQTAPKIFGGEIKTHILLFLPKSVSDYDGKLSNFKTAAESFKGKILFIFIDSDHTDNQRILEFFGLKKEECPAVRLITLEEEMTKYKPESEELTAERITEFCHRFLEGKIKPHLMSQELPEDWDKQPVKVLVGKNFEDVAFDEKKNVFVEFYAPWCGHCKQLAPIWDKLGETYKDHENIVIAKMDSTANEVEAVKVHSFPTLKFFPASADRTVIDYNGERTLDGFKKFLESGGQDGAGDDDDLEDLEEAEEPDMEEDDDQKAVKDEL
ERp5 block: inhibitors of ERp5-driven insulin aggregation, primary screen, biochemical, turbidity, absorbance 650 nm, single point; Protein disulfide-isomerase A6 (Homo sapiens), Q15084; 90 min; inhibition, % at 9.99 µM; hit rate 0.05% among 350,000; AID 651711, 2012;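 active = mean replicate inhibition above about 25%, with every replicate also reaching it, limit read from the data, passing the limit was not always enough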
SIRT5 block: SIRT5 desuccinylase inhibitors, primary screen, biochemical, fluorescence imaging, single point, set 5. inhibition, % at 15 µM. NAD-dependent protein deacylase sirtuin-5, mitochondrial (Homo sapiens), Q9NXA8. Purified SirT5, succinyl-peptide AMC, trypsin-coupled fluorescence. hit rate 1.1% among 330,000; in the data active = inhibition above about 15%
DENV2 CPE: inhibitors of DENV2 cytopathic effect, primary screen, cell-based, plate reader, single concentration | CPE inhibition, % at 9.99 µM | DENV2-infected cells, cytopathic effect rescue | hit rate 1.7% among 350,000; in the data active = CPE inhibition above about 20%, passing the limit was not always enough; tested in BHK-21 cells
Rtt109 HAT inh: inhibitors of C. albicans Rtt109/Vps75 HAT, primary screen, biochemical, ThioGlo CoA-SH fluorescence, plate reader. Histone acetyltransferase RTT109 (Candida albicans (strain SC5314 / ATCC MYA-2876)), …. purified Rtt109/Vps75, 4 h. inhibition, % at 34.9 µM. hit rate 0.16% among 330,000. AID 540336, 2011;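 active = inhibition of at least 50% in every replicate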
Numbers stand for hits; – = inactive; · = not tested or not shown; ! = not confirmed by another sample. Rows were chosen to be rich in hits. Some 2.3% of all compounds tested hit in one or more screens of this group.

SMILES	PDI inh	ERp5 block	SIRT5 block	DENV2 CPE	Rtt109 HAT inh
O=C(Nc1ccc2c(c1)OCO2)N[C@@H]1CC[C@H](CCNC(=O)C2CCC2)O[C@@H]1CO	·	–	–	32.3	·
Cc1ccccc1C(=O)NCCNC(=O)c1ccco1	–	–	–	–	51
Cc1ccc(S(=O)(=O)N2[C@@H](c3ccccc3)C(C(=O)O)=CC[C@H]2c2ccc(Cl)cc2)cc1	–	–	26	–	–
NC(CO)C(=O)NNCc1ccc(O)c(O)c1O (configuration not stated)	–	–	–	–	79!
O=C(C[C@@H]1CC[C@H]2[C@@H](COC[C@H](O)CN2C(=O)Nc2ccc(Cl)c(Cl)c2)O1)NCc1ccc(F)cc1	·	–	–	–	·
Cn1nnc(NC(=S)NC(=O)c2cccs2)n1	–	–	–	–	–
C[C@@H]1CN([C@H](C)CO)C(=O)c2cc(NS(=O)(=O)c3ccc(Cl)cc3)ccc2O[C@H]1CN(C)C(=O)Nc1ccc2c(c1)OCO2	·	–	–	–	·
CN(C)CC(=O)Nc1ccc2c(c1)[C@H]1C[C@H](CC(=O)NCC3CC3)O[C@@H](CO)[C@H]1O2	·	–	–	–	·
COC(=O)[C@]12CCCCC=C1N(Cc1cccc3ccccc13)C(=O)[C@H](CC(=O)NCC13CC4CC(CC(C4)C1)C3)C2	·	–	–	47	·
